D2 ag-1: human D2 receptor agonism in beta-arrestin assay; activation, % (concentration not given with the values); AID 624465; 0.084% of 360,000 active; DiscoveRx PathHunter D2 beta-arrestin, luminescence, 90 min; 100% = 57 uM dopamine signal; in the data active = activation above about 40%; inconclusive = between about 15% and that limit
Target sequence (P14416 whole entry, looked up): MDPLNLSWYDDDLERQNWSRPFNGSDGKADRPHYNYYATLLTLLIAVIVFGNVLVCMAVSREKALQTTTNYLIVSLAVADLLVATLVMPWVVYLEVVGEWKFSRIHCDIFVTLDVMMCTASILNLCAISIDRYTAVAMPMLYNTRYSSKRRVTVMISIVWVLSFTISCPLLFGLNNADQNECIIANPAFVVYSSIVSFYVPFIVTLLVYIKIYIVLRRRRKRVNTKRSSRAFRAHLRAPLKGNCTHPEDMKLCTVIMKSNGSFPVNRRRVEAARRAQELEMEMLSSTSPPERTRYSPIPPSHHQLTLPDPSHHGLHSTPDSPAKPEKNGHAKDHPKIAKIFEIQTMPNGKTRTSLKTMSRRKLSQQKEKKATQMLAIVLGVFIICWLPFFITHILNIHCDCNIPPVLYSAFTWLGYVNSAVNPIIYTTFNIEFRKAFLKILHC
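Agonist mode: compounds alone added to overnight-plated D2 PathHunter cells for 90 min at 37 C, with 57 uM final dopamine (EC100) defining full response. Beta-arrestin recruitment detected by chemiluminescent reagent, read after 1 h at ambient temperature.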
D2 PAM-1: positive allosteric modulators of human D2 dopamine receptor. P14416. HEK293 T-REx D2, calcium flux, EC20 dopamine potentiation. potentiation, % at 10 µM. 0.34% of 340,000 active;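 active = potentiation over 3 SD above the plate norm, cut at about 30% in these data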
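Tetracycline-induced HEK293 T-REx cells force-coupled to calcium signalling expressed D2; compounds were pin-added after a 10 s baseline, read kinetically 180 s, then an EC20 dopamine challenge followed with a further 180 s calcium read.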
D2 antag: antagonists of human D2 dopamine receptor | 2% of 340,000 active | HEK293 TREx D2 cells, calcium flux, dopamine EC80 | P14416 | inhibition, % at 10 µM; in the data active = inhibition above about 30%; inactive = below that, where a call was filed
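Tetracycline-induced HEK293 T-REx cells expressing D2 force-coupled to calcium signalling were dye-loaded, exposed to compound for 180 s, then challenged with an EC80 of dopamine; calcium flux was followed kinetically for a further 180 s.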
D2 ag-2: activates the human D2 dopamine receptor. P14416. HEK293 T-REx D2 cells, calcium flux agonist mode. activation, % at 2 µM. 0.53% of 340,000 active. AID 485358;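 active = activation over 3 SD above normal in the single-dose calcium agonist read, cut at about 30% in these data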
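HEK293 Trex D2 cells, tetracycline-induced, o/n 30 C 5% CO2; no-wash Ca dye, RT 30–90 min; 10-cycle baseline, 23 nl cpd added, kinetic Ca read 180 s; agonist hits = positive Ca response.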
D2 PAM-2: positive allosteric modulators of human D2 dopamine receptor. DiscoveRx D2 beta-arrestin cells, luminescence, 90 min; 100% = 57 uM dopamine signal. potentiation, % (test concentration not listed). 0.23% of 360,000 active. AID 624464; in the data active = potentiation above about 50%; inconclusive = mostly about 30% to 49%
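PathHunter beta-arrestin assay in DiscoveRx D2 cells. Compounds were added with an EC20 of dopamine (50 nM final) for 90 min at 37 deg C. Luminescence was read 1 h after detection reagent, with 57 uM dopamine as the EC100 control.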
Large screens that a line does not name were inactive; ! = not active in a repeat. Only some compounds are listed: those with a hit (about 2.4% of all), similar ones and a draw of the others.

CC1=C(C(=O)OCC2CCCCC2)C(c2ccc(Cl)cc2)CC(=O)N1 (centres undefined)	none (no result: D2 ag-1, D2 antag, D2 PAM-2)
CN(C)S(=O)(=O)c1ccc(Cl)c(NC(=O)CN2CCCC2)c1	D2 antag 36
COc1c(Br)cc(Br)cc1/C=N/NC(=O)c1ccncc1	D2 antag 93
CC(C)(C)C(=O)COC(=O)CCc1nc2ccccc2[nH]c1=O	D2 antag 31
CC(C)c1ccc(NC(=O)CCNS(=O)(=O)c2cccc3nonc23)cc1	none
CCOc1ccc(CNC(=O)c2ccccc2NC(=O)c2nsc3ccccc23)cc1	none (no result: D2 ag-1, D2 antag, D2 ag-2, D2 PAM-2)
Cc1ccc(/C=C/C(=O)c2ccc([N+](=O)[O-])o2)cc1	D2 PAM-2 54
CCC1(C)Cc2nc3sc(C(=O)O)c(N)c3cc2CO1 (centres undefined)	D2 antag 36.7
Cc1nn(C)c(C)c1S(=O)(=O)N(CC(=O)Nc1ccc(F)cc1F)c1ccc(C(C)C)cc1	none (no result: D2 ag-1, D2 antag, D2 PAM-2)
COc1ccc(-c2csc(C3=C(O)CN(Cc4ccc(Cl)cc4)C3=N)n2)cc1OC	D2 antag 74
CN1/C(=C\C=C2/C(=O)Oc3ccccc3C2=O)C(C)(C)c2ccccc21	D2 antag 68.1, D2 ag-2 124.7
CC1=C(C(=O)N(C(C)C)C(C)C)CC(CC(=O)NCc2ccco2)C(=O)N1Cc1ccc(C(C)(C)C)cc1 (centres undefined)	none (no result: D2 PAM-1, D2 antag, D2 ag-2)
CCC1CCCCN1C(=O)CSc1nc2c(cnn2-c2ccc(C)cc2)c(=O)[nH]1 (centres undefined)	D2 antag 33.2
COc1ccc(CCN=CC2=C(O)CC(C)(C)CC2=O)cc1	D2 antag 31
O=C(OCC(=O)N1CCCc2ccccc21)c1ccc(S(=O)(=O)C(F)F)cc1	D2 antag 42
CC(C)(C)C(=O)NC(=S)NNC(=O)c1ccc(Cl)cc1Cl	D2 antag 91.2, D2 ag-2 115.7
CCCCCn1c(=O)[nH]c2cc(C(=O)Nc3ccc(F)c(F)c3)ccc2c1=O	none (no result: D2 ag-1, D2 antag, D2 PAM-2)
Fc1ccc(Nc2nc(-c3cccc(Cl)c3)c3c(n2)-c2ccccc2OC3)cc1	none (no result: D2 ag-1, D2 antag, D2 PAM-2)
COc1cccc(C(=O)NCC(=O)OCc2cc(=O)n3c(C)csc3n2)c1	none (no result: D2 ag-1, D2 antag, D2 PAM-2)
Cc1ccccc1OCC(O)CN1CCN(CC(O)COc2ccccc2C)CC1 (centres undefined)	D2 antag 62
Cc1ccc(NC(=O)Cn2c3ccc(F)cc3c3nc4n(c(=O)c32)CCS4)cc1F	D2 PAM-1 35
Cc1ncc([N+](=O)[O-])n1CCO	D2 antag 38.2!
O=C(c1ccc(N2CCC3(CC2)OCCO3)c([N+](=O)[O-])c1)N1CCOCC1	D2 antag 31
Cc1ccc(-c2nc3c(c(SCC(=O)Nc4cccc(C(=O)O)c4)n2)Cc2cccc(C)c2O3)cc1	none (no result: D2 ag-1, D2 antag, D2 PAM-2)
CCN(c1ccccc1)S(=O)(=O)c1cc(C(=O)OC2CCOC2=O)ccc1C (centres undefined)	D2 PAM-1 31
CNC(=O)c1c(NC(=O)c2ccc(S(=O)(=O)N(C)c3ccccc3)cc2)sc2c1CCN(C(C)C)C2	D2 ag-2 84.4
CCOC(=O)c1c(S(=O)(=O)N2CCC(C(=O)Nc3cccc(C)n3)CC2)c(C)n(C)c1C	none (no result: D2 ag-1, D2 antag, D2 PAM-2)
COc1cc(/C=N/NC(=O)C(C)Nc2n[nH]c(=O)[nH]c2=O)ccc1O (centres undefined)	none (no result: D2 PAM-1, D2 antag, D2 ag-2)
CC(=O)NC1CCCC(NC(C)=O)C1 (centres undefined)	none (no result: D2 PAM-1, D2 antag, D2 ag-2)
C/C(=N\NC(=O)c1ccncc1)c1cccc(NC(=O)c2ccc(C(C)(C)C)cc2)c1	none
COc1ccc2c(c1)CCC/C2=N\NC(=O)c1ccoc1C	D2 antag 38
CCOC(=O)C1CCN(C(=S)NC2CCCC2)CC1	D2 antag 34
Cn1nccc1/C=C(/C#N)S(=O)(=O)c1ccccc1	D2 antag 30.5
Cc1cc(C(=O)N2CCC2(C)C(=O)NCC(C)(C)C)nn1C (centres undefined)	none (no result: D2 PAM-1, D2 antag, D2 ag-2)
O=C(Nc1ccc(C(=O)NCCCN2CCCCC2)cc1)C1=CSCCO1	none (no result: D2 PAM-1, D2 antag, D2 ag-2)
CCCn1cc(S(=O)(=O)CC(=O)NC2CCCCC2)c2ccccc21	D2 antag 51
COc1ccc(S(=O)(=O)N2CCC(N3CCN(Cc4ccc(F)cc4)C(=O)C3=O)CC2)cc1	none (no result: D2 ag-1, D2 antag, D2 ag-2, D2 PAM-2)
COC(=O)C(C)Sc1ccc2nnc(CCNS(=O)(=O)c3ccccc3)n2n1 (centres undefined)	D2 antag 36.9
O=C(Nc1ccnn1C1CCN(Cc2ccccc2)CC1)C1CCCC1	none
O=C(O)CC1S/C(=N/N=C2CCCCC2)N(c2ccccc2)C1=O (centres undefined)	none
CN1CCN(Cc2cccc(Oc3ccccc3)c2)CC1	none
CCCCCn1c(NCc2ccco2)nc2ccccc21	D2 antag 34
Nc1nc(CN2CCN(Cc3ccccc3)CC2)nc(Nc2ccccc2)n1	none
CN(C)c1ccc(NC(=O)Nc2nc(C(N)C3CCCCC3)cs2)cc1 (centres undefined)	none (no result: D2 PAM-1, D2 antag, D2 ag-2)
COc1ccc(OCc2cc(C(=O)N3CCCC(O)C3)no2)c2ccccc12 (centres undefined)	D2 PAM-2 inconclusive
Cn1c(=O)[nH]c(=O)c2c1nc(N1CCOCC1)n2CCSc1nnnn1-c1ccccc1	D2 antag 36.6
COc1c2c(cc3c1C(CC(O)Cc1ccccc1)N(C)CC3)OCO2 (centres undefined)	D2 antag 57.2
O=C1c2cccc3c(N4CCCCC4)ccc(c23)C(=O)N1CCO	none
COc1ccc(CCN(C)Cc2nc(Cc3ccc(OC)c(OC)c3)no2)cc1OC	D2 antag 37
CCOC(=O)c1c(NC(=O)/C=C/c2ccccc2)sc2c1CCCC2	none (no result: D2 ag-1, D2 PAM-1, D2 antag, D2 PAM-2)
COc1ccc(NS(=O)(=O)c2ccc(C)c(C(=O)NC3CCN(Cc4ccccc4)CC3)c2)cc1	none
CCOC(=O)C1CCN(C(=O)CSc2n[nH]c(-c3ccccc3Cl)n2)CC1	none (no result: D2 ag-1, D2 antag, D2 PAM-2)
CCN(CC)S(=O)(=O)c1ccc2c(c1)N(CC(=O)Nc1ccc(F)cc1F)C(=O)C1CCCN21 (centres undefined)	none (no result: D2 ag-1, D2 antag, D2 PAM-2)
Cc1cc(C(=O)COC(=O)c2ccc3c(c2)NC(=O)CS3)c(C)n1CCc1ccc(Cl)cc1	D2 antag 63
CCc1ccc(C2CC(c3ccccc3)n3ncnc3N2)cc1 (centres undefined)	D2 antag 42
Cc1cc(OCc2nn[nH]n2)c2c(-c3ccccc3)cc(=O)oc2c1	D2 antag 51.1
Cc1ccccc1NC(=O)Nc1nnc(N2CCCCCC2)s1	none (no result: D2 ag-1, D2 antag, D2 PAM-2)
Cn1c(C(=O)N2CCC(C(=O)N3CCN(Cc4ccc5c(c4)OCO5)CC3)CC2)cc2sccc21	none
Cc1nn(-c2ccc(N3CCCCC3)nn2)c(C)c1CCC(=O)Nc1ccc(F)cc1F	none (no result: D2 ag-1, D2 PAM-1, D2 antag, D2 PAM-2)
Cc1ccc(NC(=O)C(C)OC(=O)CCC2CCCCC2)cc1 (centres undefined)	none
COC(=O)c1cc2occc2n1Cc1ccc(Cl)cc1	none
CCCOc1cccc(C(=O)NCCNC(=O)c2ccco2)c1	D2 antag 57
